Experimental data as given in PubChem BioAssay (EPA / NIEHS).
Where “and” joins values, the source holds several entries; their conditions need not be identical. Equal values may be shown once. Some structures have more than one record in an assay (separate samples or runs), and their calls can disagree. Calls of active or inactive are those of the source. How the source made its calls: active means hit-call score of the fitted dose curve at least 0.9, where 1 is the maximum; inactive means score below 0.9.

Assays:
[1] = ATG_M_32_CIS: Attagene CIS-FACTORIAL HepG2 Assay for M32 Transcription Factor (Internal Marker) (AID 2282949); conditions: HepG2 Attagene cis-factorial M32 reporter, mRNA; actives raise or lower the signal;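 further: background control marker of the multiplexed CIS panel rather than a real target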
How it was run: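 Fluorescent capillary electrophoresis peaks of HpaI-digested, FAM-labelled RT-PCR reporter products give the signal. Source: transiently transfected human liver HepG2 cells, 24 h after chemical dosing; bidirectional fitting against DMSO.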

[2] = ATG_M_06_CIS: Attagene CIS-FACTORIAL HepG2 Assay for M06 Transcription Factor (Internal Marker) (AID 2282950); conditions: HepG2 Attagene CIS-FACTORIAL M06 internal marker reporter; actives raise or lower the signal
How it was run: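 HepG2 cells transiently transfected with cis-regulated multiple reporter transcription units were exposed to chemical for 24 h; reporter mRNA was quantified by RT-PCR, 6-FAM primer labelling, HpaI digestion and capillary electrophoresis, fitted bidirectionally against DMSO.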

[3] = molecular target: Hypoxia-inducible factor 1-alpha (Homo sapiens) (UniProt Q16665); assay: ATG_HIF1a_CIS: Attagene CIS-FACTORIAL HepG2 Assay for human Hypoxia Inducible Factor 1 (HIF1A) (AID 2282951); conditions: HepG2 Attagene cis-factorial HIF1a reporter transcription; actives raise or lower the signal
How it was run: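 Measures endogenous transcription-factor activity through cis-regulated reporter mRNA in HepG2. Cells dosed 24 h; transcripts quantified by RT-PCR with 6-FAM-labelled products separated by capillary electrophoresis; DMSO serves as negative control.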

[4] = molecular target: Hepatocyte nuclear factor 6 (Homo sapiens) (UniProt Q9UBC0); assay: ATG_HNF6_CIS: Attagene CIS-FACTORIAL HepG2 Assay for human Hepatocyte Nuclear Factor 6 (HNF6) (AID 2282952); conditions: HepG2 Attagene cis-factorial HNF6 reporter transcription; actives raise or lower the signal
How it was run: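 HepG2 cells transiently transfected with cis-element-driven multiple reporter transcription units, dosed 24 h; reporter mRNA quantified by RT-PCR, FAM primer extension, HpaI digestion and capillary electrophoresis; bidirectional fit versus DMSO baseline.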

[5] = molecular target: Heat shock factor protein 1 (Homo sapiens) (UniProt Q00613); assay: ATG_HSE_CIS: Attagene CIS-FACTORIAL HepG2 Assay for human Heat Shock Transcription Factor 1 (HSE) (AID 2282953); conditions: HepG2 HSE cis-reporter, Attagene RNA transcription; actives raise or lower the signal
How it was run: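 HepG2 cells transiently transfected with multiple reporter transcription units under cis-regulatory promoter control, measuring endogenous transcription factor activity. After 24 h chemical exposure, reporter mRNA quantified by RT-PCR, fluorescent labelling, HpaI digestion and capillary electrophoresis; bidirectional fit versus DMSO.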

[6] = ATG_MRE_CIS: Attagene CIS-FACTORIAL HepG2 Assay for human Metal Responsive Element (MRE) (AID 2282954); conditions: HepG2 MRE cis-reporter transcription, Attagene multiplex; actives raise or lower the signal
How it was run: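 HepG2 cells transiently transfected with cis-element-driven reporter units; mRNA measured 24 h after dosing. Reporter transcripts quantified by RT-PCR, FAM labelling, HpaI digestion and capillary electrophoresis; bidirectional fit versus DMSO.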

[7] = ATG_PBREM_CIS: Attagene CIS-FACTORIAL HepG2 Assay for human Phenobarbital-responsive Enhancer Module (PBREM) (AID 2282955); conditions: HepG2 PBREM cis-reporter, Attagene multiplexed transcription; actives raise or lower the signal
How it was run: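 Fluorescence of labelled reporter cDNA fragments, resolved by capillary electrophoresis, gives mRNA induction in transfected HepG2 cells treated for 24 h; DMSO serves as negative control and baseline.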

[8] = molecular target: Paired box protein Pax-6 (Homo sapiens) (UniProt P26367); assay: ATG_Pax6_CIS: Attagene CIS-FACTORIAL HepG2 Assay for human Paired Box 6 (PAX6) (AID 2282956); conditions: HepG2 CIS-FACTORIAL PAX6 reporter transcription, RNA readout; actives raise or lower the signal
How it was run: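 HepG2 cells transiently transfected with cis-promoter-driven multiplexed reporter units sensing endogenous transcription factor activity; 24 h chemical exposure. Reporter mRNA quantified by RT-PCR, 6-FAM labelling, HpaI digestion and capillary electrophoresis; bidirectional fit versus DMSO baseline.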

[9] = ATG_PXRE_CIS: Attagene CIS-FACTORIAL HepG2 Assay for human Pregnane X Receptor Element (PXRE) (AID 2282957); conditions: HepG2 Attagene CIS-FACTORIAL PXRE reporter, mRNA; actives raise or lower the signal
How it was run: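 HepG2 cells transiently transfected with cis-regulated multiple reporter transcription units; endogenous factor activity measured as reporter mRNA 24 h after dosing. RT-PCR, fluorescent primer extension, HpaI digestion, capillary electrophoresis; bidirectional fit versus DMSO baseline.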

[10] = ATG_PPRE_CIS: Attagene CIS-FACTORIAL HepG2 Assay for human Peroxisome Proliferator-activated Response Element (PPRE) (AID 2282958); conditions: HepG2 PPRE cis-element reporter, Attagene transcription factor profiling; actives raise or lower the signal
How it was run: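 Cells are first transfected transiently with the multiplexed reporter library, then dosed for 24 h. Total RNA is reverse-transcribed, amplified, fluorescently end-labeled and HpaI-cut before capillary electrophoresis; activity is fitted bidirectionally against DMSO controls.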

[11] = ATG_RORE_CIS: Attagene CIS-FACTORIAL HepG2 Assay for human RAR-related Orphan Receptor Element (RORE) (AID 2282959); conditions: HepG2 Attagene cis-factorial RORE reporter, mRNA; actives raise or lower the signal
How it was run: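 Cells were HepG2 carrying transfected cis-regulated reporter constructs, dosed for 24 hours. Total RNA was reverse-transcribed and reporter cDNA amplified, fluorescently labeled and sized by capillary electrophoresis. Activity was fitted bidirectionally relative to DMSO.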

[12] = ATG_Sox_CIS: Attagene CIS-FACTORIAL HepG2 Assay for human SRY-box transcription factor (SOX) (AID 2282960); conditions: HepG2 Attagene cis-factorial SOX reporter, mRNA; actives raise or lower the signal
How it was run: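 Transient MRTU transfection of HepG2; 24 h compound incubation; TriZol RNA, oligo(dT) RT, PCR, 6-FAM primer extension, HpaI cut, CE. Bidirectional fit, DMSO = baseline.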

[13] = molecular target: Transcription factor Sp1 (Homo sapiens) (UniProt P08047); assay: ATG_Sp1_CIS: Attagene CIS-FACTORIAL HepG2 Assay for human Specificity Protein 1 (Sp1) (AID 2282961); conditions: HepG2 Sp1 cis-reporter transcription, actives raise or lower the signal
How it was run: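 Endogenous Sp1 activity was gauged in human liver HepG2 cells bearing transfected reporter units under a cis-regulating promoter. After 24 h dosing, reporter mRNA was quantified by RT-PCR with capillary electrophoresis, and activity fitted bidirectionally versus DMSO.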

[14] = ATG_SREBP_CIS: Attagene CIS-FACTORIAL HepG2 Assay for human Sterol Regulatory Element Binding (SREBP) (AID 2282962); conditions: HepG2 Attagene cis-factorial SREBP reporter, mRNA; actives raise or lower the signal
How it was run: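 HepG2 cells transiently transfected with multiplexed cis-promoter reporter units sensing endogenous transcription factors; reporter mRNA measured 24 h after dosing by RT-PCR, 6-FAM labeling, HpaI digestion and capillary electrophoresis. Bidirectional fit versus DMSO.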

[15] = molecular target: Signal transducer and activator of transcription 3 (Homo sapiens) (UniProt P40763); assay: ATG_STAT3_CIS: Attagene CIS-FACTORIAL HepG2 Assay for human Signal Transducer and Activator of Transcription 3 (STAT3) (AID 2282963); conditions: HepG2, Attagene cis-factorial STAT3 reporter transcription; actives raise or lower the signal
How it was run: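 HepG2 cells transiently transfected with multiple cis-element-driven reporter units report endogenous transcription factor activity. After 24 h compound exposure, reporter mRNA is measured by RT-PCR, 6-FAM labelling, HpaI digestion and capillary electrophoresis. Fitted bidirectionally versus DMSO.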

[16] = ATG_TA_CIS: Attagene CIS-FACTORIAL HepG2 Assay for human TA Basal Promoter (AID 2282964); conditions: HepG2 Attagene CIS-factorial TA basal promoter reporter; actives raise or lower the signal
How it was run: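 HepG2 cells transiently transfected with multiplexed cis-promoter reporter units, dosed 24 h. Reporter mRNA measured by RT-PCR, 6-FAM labelling, HpaI digestion and capillary electrophoresis; bidirectional fit versus DMSO baseline, serving as background control.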

[17] = ATG_TCF_b_cat_CIS: Attagene CIS-FACTORIAL HepG2 Assay for human T-Cell-Factor with beta-catenin (TCF/b-cat) (AID 2282965); conditions: HepG2 TCF/beta-catenin cis-reporter transcription, actives raise or lower the signal
How it was run: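 Cells of the HepG2 line carry transiently transfected reporter units whose promoters respond to endogenous factors. Twenty-four hours post-dosing, reporter mRNA induction is measured by fluorescent RT-PCR and capillary electrophoresis, with DMSO as baseline.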

[18] = ATG_TAL_CIS: Attagene CIS-FACTORIAL HepG2 Assay for human TAL Basal Promoter (AID 2282966); conditions: HepG2 Attagene cis-factorial TAL promoter reporter; actives raise or lower the signal;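 further: background control endpoint measuring basal TAL promoter reporter mRNA not a specific factor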
How it was run: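 HepG2 cells were transiently transfected with promoter-driven multiplexed reporter units and dosed for 24 h. Reporter mRNA was measured by RT-PCR with capillary electrophoresis fluorescence; bidirectional fits used DMSO as baseline, serving as a background control.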

[19] = ATG_TGFb_CIS: Attagene CIS-FACTORIAL HepG2 Assay for human Transforming Growth Factor (TGF) (AID 2282967); conditions: HepG2 Attagene CIS TGFb reporter, mRNA transcription; actives raise or lower the signal
How it was run: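 HepG2 cells transiently transfected with cis-promoter-driven multiplexed reporter units; 24 h compound exposure. Reporter mRNA measured by RT-PCR, 6-FAM labeling, HpaI digestion and capillary electrophoresis; bidirectional fit versus DMSO baseline.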

[20] = ATG_VDRE_CIS: Attagene CIS-FACTORIAL HepG2 Assay for human Vitamin D Receptor Element (VDRE) (AID 2282968); conditions: HepG2 VDRE cis-reporter transcription, actives raise or lower the signal
How it was run: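 Transiently transfected HepG2 cells carrying cis-regulated reporter transcription units were exposed for 24 h. Reporter mRNA was measured by RT-PCR with fluorescent labelling and capillary electrophoresis, and fitted in both directions against DMSO.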

Measured: AC50

Sequence of Hepatocyte nuclear factor 6 (Homo sapiens) (Q9UBC0 whole entry, looked up): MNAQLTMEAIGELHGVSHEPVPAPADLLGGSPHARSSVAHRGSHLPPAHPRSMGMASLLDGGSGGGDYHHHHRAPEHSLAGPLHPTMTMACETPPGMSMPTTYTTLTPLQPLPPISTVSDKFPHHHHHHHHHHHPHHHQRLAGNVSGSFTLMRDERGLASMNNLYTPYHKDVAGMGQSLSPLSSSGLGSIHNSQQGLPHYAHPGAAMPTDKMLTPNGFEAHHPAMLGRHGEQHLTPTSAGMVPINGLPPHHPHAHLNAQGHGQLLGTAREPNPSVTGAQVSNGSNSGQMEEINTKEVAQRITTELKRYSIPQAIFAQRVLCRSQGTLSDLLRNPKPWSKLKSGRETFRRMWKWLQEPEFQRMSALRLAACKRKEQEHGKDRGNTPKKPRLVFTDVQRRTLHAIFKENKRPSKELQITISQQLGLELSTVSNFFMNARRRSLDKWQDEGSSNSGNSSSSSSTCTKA
Sequence of Paired box protein Pax-6 (Homo sapiens) (P26367 whole entry, looked up): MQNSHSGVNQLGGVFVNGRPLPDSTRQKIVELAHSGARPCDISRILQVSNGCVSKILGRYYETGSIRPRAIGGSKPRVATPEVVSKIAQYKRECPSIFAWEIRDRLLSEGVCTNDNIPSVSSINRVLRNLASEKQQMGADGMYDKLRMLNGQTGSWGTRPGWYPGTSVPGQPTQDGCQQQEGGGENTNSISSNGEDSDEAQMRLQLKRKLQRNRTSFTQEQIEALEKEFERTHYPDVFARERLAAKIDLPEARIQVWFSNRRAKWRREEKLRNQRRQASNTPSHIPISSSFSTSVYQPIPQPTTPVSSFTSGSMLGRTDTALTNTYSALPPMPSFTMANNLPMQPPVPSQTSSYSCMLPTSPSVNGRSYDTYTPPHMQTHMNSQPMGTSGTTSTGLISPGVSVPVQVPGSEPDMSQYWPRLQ
Sequence of Transcription factor Sp1 (Homo sapiens) (P08047 whole entry, looked up): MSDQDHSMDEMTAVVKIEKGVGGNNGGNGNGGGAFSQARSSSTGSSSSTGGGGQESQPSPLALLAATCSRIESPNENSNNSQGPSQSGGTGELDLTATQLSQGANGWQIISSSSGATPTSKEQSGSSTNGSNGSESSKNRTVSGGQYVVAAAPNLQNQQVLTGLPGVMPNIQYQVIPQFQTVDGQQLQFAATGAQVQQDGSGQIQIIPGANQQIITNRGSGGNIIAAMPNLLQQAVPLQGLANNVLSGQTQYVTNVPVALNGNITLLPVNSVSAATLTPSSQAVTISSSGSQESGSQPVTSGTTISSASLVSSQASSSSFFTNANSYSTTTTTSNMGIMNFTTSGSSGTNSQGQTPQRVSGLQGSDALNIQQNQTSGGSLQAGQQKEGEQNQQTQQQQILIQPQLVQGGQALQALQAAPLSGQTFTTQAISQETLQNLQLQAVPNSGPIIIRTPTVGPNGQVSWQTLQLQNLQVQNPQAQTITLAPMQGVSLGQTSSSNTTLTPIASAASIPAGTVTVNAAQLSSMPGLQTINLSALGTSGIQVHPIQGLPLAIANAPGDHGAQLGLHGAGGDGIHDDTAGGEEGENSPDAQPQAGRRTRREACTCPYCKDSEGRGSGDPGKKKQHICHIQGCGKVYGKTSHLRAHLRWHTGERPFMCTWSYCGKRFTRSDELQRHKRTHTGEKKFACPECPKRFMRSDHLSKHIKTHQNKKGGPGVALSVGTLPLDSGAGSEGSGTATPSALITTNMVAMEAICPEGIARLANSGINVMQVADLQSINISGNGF
Sequence of Heat shock factor protein 1 (Homo sapiens) (Q00613 whole entry, looked up): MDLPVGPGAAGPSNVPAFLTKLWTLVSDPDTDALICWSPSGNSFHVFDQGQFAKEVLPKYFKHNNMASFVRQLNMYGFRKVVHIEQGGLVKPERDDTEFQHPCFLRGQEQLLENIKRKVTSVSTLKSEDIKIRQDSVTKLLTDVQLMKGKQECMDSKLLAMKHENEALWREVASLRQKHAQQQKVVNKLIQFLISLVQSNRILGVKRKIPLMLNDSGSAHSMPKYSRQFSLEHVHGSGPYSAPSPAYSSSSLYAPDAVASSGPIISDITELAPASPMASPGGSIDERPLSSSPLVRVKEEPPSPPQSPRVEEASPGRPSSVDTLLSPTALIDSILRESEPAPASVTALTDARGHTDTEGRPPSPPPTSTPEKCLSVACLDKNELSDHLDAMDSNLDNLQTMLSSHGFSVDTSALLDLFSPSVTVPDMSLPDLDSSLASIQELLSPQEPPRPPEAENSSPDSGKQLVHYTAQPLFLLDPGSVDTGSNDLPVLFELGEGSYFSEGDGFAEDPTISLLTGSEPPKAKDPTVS
Sequence of Signal transducer and activator of transcription 3 (Homo sapiens) (P40763 whole entry, looked up): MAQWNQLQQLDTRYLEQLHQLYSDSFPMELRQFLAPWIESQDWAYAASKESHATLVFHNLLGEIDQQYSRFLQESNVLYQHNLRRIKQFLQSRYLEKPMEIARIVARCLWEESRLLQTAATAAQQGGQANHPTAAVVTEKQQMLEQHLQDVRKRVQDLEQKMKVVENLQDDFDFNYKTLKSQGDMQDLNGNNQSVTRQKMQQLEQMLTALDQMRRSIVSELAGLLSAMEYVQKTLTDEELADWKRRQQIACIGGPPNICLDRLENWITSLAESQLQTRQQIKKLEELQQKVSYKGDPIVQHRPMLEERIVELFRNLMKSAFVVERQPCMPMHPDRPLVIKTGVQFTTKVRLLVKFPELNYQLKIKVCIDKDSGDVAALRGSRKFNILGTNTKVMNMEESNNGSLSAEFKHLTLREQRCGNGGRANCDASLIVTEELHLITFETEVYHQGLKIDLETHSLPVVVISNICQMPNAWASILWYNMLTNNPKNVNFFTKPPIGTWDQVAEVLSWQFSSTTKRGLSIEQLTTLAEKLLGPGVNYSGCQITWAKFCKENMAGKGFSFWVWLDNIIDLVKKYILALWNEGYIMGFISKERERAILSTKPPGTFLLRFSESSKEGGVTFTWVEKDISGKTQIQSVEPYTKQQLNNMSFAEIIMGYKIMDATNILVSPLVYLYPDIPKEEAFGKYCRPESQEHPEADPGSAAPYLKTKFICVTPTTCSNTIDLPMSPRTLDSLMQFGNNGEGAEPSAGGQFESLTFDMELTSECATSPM
Sequence of Hypoxia-inducible factor 1-alpha (Homo sapiens) (Q16665 whole entry, looked up): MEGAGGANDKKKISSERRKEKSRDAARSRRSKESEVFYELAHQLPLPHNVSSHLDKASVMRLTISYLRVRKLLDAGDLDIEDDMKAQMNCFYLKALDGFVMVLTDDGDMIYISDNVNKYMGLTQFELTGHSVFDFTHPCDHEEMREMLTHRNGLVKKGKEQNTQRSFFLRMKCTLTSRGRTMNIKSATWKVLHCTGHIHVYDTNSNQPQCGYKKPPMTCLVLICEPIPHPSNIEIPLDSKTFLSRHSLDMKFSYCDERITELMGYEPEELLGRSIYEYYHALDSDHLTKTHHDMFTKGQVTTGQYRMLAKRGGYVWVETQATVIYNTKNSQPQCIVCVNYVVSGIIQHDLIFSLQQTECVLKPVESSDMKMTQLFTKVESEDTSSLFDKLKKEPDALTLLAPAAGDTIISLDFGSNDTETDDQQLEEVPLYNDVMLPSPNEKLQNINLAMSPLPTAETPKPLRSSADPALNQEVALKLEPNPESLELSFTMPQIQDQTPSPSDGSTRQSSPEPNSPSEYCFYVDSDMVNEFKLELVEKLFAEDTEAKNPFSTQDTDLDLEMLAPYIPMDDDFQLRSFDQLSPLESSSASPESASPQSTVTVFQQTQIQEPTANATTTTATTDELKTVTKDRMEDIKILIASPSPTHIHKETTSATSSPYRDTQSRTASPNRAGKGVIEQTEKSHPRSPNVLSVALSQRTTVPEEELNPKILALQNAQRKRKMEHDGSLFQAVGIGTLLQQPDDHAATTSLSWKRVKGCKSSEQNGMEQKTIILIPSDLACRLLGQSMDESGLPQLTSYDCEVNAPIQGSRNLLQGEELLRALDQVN

O=C1OC(=O)C(F)(F)C1(F)F
inactive: [1] | [2] | [3] | [4] | [5] | [6] | [7] | [8] | [9] | [10] | [11] | [12] | [13] | [14] | [15] | [16] | [17] | [18] | [19] | [20]

CC1=CC(=O)c2ccccc2C1=O
active: [9] 11.1 µM
inactive: [1] | [2] | [3] | [4] | [5] | [6] | [7] | [8] | [10] | [11] | [12] | [13] | [14] | [15] | [16] | [17] | [18] | [19] | [20]

Cc1cc(C(C)(C)C)c(O)c(C(C)(C)C)c1
active: [1] 53.6 µM | [5] 95.9 µM | [6] 52.9 µM and 91.4 µM | [9] 8.81 µM and 603 nM | [10] 11.9 µM | [13] 52.3 µM and 97 µM | [14] 33.4 µM and 60 µM
inactive: [1] | [2] | [3] | [4] | [5] | [7] | [8] | [10] | [12] | [15] | [16] | [17]

FC(F)(F)N1C(F)(F)C(F)(F)OC(F)(F)C1(F)F
inactive: [1] | [2] | [3] | [4] | [5] | [6] | [7] | [8] | [9] | [10] | [11] | [12] | [13] | [14] | [15] | [16] | [17] | [19] | [20]

Cc1ccc2ccc3ccc(C)cc3c2c1
inactive: [1] | [2] | [3] | [4] | [5] | [6] | [7] | [8] | [10] | [11] | [12] | [13] | [14] | [15] | [16] | [17] | [18] | [19] | [20]
active: [9] 8.1 µM

O=C(O)C(F)(F)OC(F)(F)C(F)(F)OC(F)(F)C(F)(F)OC(F)(F)C(F)(F)C(F)(F)C(F)(F)F
inactive: [1] | [2] | [3] | [4] | [7] | [12] | [13] | [14] | [15] | [16] | [19]
active: [3] 28.2 µM | [4] 70.1 µM | [6] 31.4 µM and 28.9 µM | [9] 11.1 µM and 4.38 µM | [10] 13.1 µM and 22.1 µM | [11] 45.4 µM and 21.6 µM | [12] 37.3 µM | [13] 31.8 µM | [17] 25.9 µM and 24.4 µM | [20] 13.1 µM and 30 µM
